# Inconclusive results are not listed. Entries that show only a call come without a potency. The source made the active and inactive calls. Calls come from the whole dose curve; as a rule, active = well fitted curve in the direction sought with a large enough effect; inconclusive = small, poorly fitted or top-dose-only effect, or another doubt; inactive = no such curve, though single readings can be large; an effect the other way counts as inactive or inconclusive.
# Experiments:
# [1] = Primary qHTS for inhibitors of nuclear receptor binding SET domain protein 2 (NSD2) in an isogenic RCH-ACV NSD2 p.E1099K mutant (9B) (AID 1645876); note: nearly all actives have a fitted effect of over 70% in size; note: potency is the fitted concentration of half-maximal effect
# [2] = target: Glutathione peroxidase 1 (Homo sapiens) (UniProt P07203); assay: Primary qHTS Assay for Inhibitors of Recombinant Selenoprotein Glutathione Peroxidase 1 (GPX1) (AID 1845191); note: nearly all actives have a fitted effect of over 65% in size
# Outline: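 GR-coupled readout: NADPH consumption tracked by fluorescence, ex 340/em 450 nm, at t=0 and after 15 min at RT. Final mix 10 nM GPX1, 1 mM GSH, 0.5 mM CHP, 0.5 mM NADPH, 100 nM GR, 0.01% BSA, following 30 min enzyme–compound preincubation.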
# [3] = Primary qHTS for inhibitors of nuclear receptor binding SET domain protein 2 (NSD2) in an RCH-ACV wild type WT cells (2C) (AID 1645877); note: nearly all actives have a fitted effect of over 70% in size; note: potency is the fitted concentration of half-maximal effect
# [4] = target: Catechol O-methyltransferase (Homo sapiens) (UniProt P21964); assay: Confirmatory Screen for Target Class Profiling of Small Molecule Inhibitors of Methyltransferases (AID 1745852); conditions: MTase-Glo luminescence, SAH detection, recombinant enzyme; measured here: COMT max response; stronger effect = lower value
# [5] = target: Guanidinoacetate N-methyltransferase (Homo sapiens) (UniProt Q14353); assay: as above; conditions: activity change, negative = inhibition: at 57.3 µM (top of the series) unless noted
# [6] = target: Nicotinamide N-methyltransferase (Homo sapiens) (UniProt P40261); assay: as above; conditions: MTase-Glo luminescence, SAH detection, recombinant enzyme; measured here: NNMT max response; stronger effect = lower value
# [7] = target: Phenylethanolamine N-methyltransferase (Homo sapiens) (UniProt P11086); assay: as above; conditions: MTase-Glo luminescence, SAH detection, recombinant enzyme; measured here: PNMT max response; stronger effect = lower value
# [8] = NCATS anti-infectives library activity on HEK293 viability as a counter-qHTS vs the C. elegans viability qHTS (AID 1745854);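 note: HEK293 cells exposed to compounds for 24 hr before the viability read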
# Outline: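 Counter-screen for cytotoxicity: HEK293, 24 hr, 37C, compounds up to 41.7 uM final (a dilution series, 1:5). Readout CellTiter-Glo luminescence, 10 min RT. Digitonin control, 83.3 uM final.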
# Chain of Glutathione peroxidase 1 (Homo sapiens) (P07203 whole entry, looked up): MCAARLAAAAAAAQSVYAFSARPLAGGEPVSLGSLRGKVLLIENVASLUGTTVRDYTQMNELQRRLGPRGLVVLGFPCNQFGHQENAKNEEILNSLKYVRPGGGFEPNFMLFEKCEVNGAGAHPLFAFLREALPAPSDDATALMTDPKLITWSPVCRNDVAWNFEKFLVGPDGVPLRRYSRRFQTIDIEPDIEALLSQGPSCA
# Chain of Nicotinamide N-methyltransferase (Homo sapiens) (P40261 whole entry, looked up): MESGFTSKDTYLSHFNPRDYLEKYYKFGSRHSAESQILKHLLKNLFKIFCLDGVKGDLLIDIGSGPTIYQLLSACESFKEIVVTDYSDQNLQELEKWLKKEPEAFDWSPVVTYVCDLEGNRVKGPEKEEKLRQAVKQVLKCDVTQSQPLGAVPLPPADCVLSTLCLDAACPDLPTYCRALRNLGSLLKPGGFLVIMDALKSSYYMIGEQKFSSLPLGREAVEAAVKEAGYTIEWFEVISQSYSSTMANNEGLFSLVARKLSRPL
# Chain of Phenylethanolamine N-methyltransferase (Homo sapiens) (P11086 whole entry, looked up): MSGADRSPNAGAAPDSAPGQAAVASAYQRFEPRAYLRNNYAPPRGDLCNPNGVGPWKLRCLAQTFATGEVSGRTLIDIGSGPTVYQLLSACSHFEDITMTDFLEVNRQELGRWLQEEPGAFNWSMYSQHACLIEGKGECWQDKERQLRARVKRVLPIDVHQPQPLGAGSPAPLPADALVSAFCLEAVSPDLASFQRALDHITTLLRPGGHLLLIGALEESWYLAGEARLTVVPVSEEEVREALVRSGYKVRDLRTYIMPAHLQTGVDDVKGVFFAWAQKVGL
# Chain of Catechol O-methyltransferase (Homo sapiens) (P21964 whole entry, looked up): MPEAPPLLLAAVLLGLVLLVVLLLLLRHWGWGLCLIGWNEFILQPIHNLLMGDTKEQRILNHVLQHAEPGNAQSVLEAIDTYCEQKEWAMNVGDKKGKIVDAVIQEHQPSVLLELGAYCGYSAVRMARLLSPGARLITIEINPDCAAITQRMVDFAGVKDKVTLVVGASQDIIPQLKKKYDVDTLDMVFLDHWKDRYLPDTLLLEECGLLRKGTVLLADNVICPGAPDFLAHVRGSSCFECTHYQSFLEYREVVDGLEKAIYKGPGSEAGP
structure (smiles),measurement,setting,value
C[C@H](N)C(=O)N[C@@H](Cc1ccc(O)cc1)C(=O)N1CCC[C@H]1C(=O)NCC(=O)N[C@@H](CCCCN)C(=O)N[C@@H](Cc1ccccc1)C(N)=O,"activity change, negative = viability loss",[1],0.961% [at 9.23 µM] (inactive)
same,"activity, negative = inhibition",[2],0.372% [at 9.52 µM] (inactive)
COc1c2c(c(C)c3c1C(=O)OC3)O[C@@]1(C)CC(O)C(C(C)(C)O)[C@](C)(CCC(=O)O)[C@H]1C2 (stereo partly specified),Potency,[1],inactive
same,Potency,[2],inactive
COc1ccc(CCC(=O)c2c(O)cc(O)cc2O[C@@H]2O[C@H](CO)[C@@H](O)[C@H](O)[C@H]2O)cc1,Potency,[3],8.93 µM (active)
same,Potency,[2],inactive
CC[C@H]1OC(=O)[C@](C)(F)C(=O)[C@H](C)[C@@H](O[C@@H]2O[C@H](C)C[C@H](N(C)C)[C@H]2O)[C@](C)(OC)C[C@@H](C)C(=O)[C@@H](C)[C@H]2N(CCCCn3cc(-c4cccc(N)c4)nn3)C(=O)O[C@]12C,Potency,[1],20.5 µM (active)
same,Potency,[2],inactive
C/C=C(\C)C(=O)O[C@@H]1CC2[C@@H](CC=C3C[C@@H](O[C@H]4C[C@H](OC)[C@H](O[C@H]5C[C@H](OC)[C@H](O[C@@H]6O[C@H](C)[C@@H](O[C@H]7C[C@H](OC)[C@H](O[C@@H]8O[C@H](CO)[C@@H](O)[C@H](O)[C@H]8O)[C@@H](C)O7)[C@H](OC)[C@H]6O)[C@@H](C)O5)[C@@H](C)O4)CC[C@@]32C)[C@@]2(O)CC[C@H](C(C)=O)[C@@]12C (stereo partly specified),"activity change, negative = viability loss",[1],-8.77% [at 9.23 µM] (inactive)
same,outcome,[2],inactive [at 9.52 µM]
C[C@@H]1CCC/C=C/[C@H]2CC(=O)C[C@@H]2[C@@H](O)/C=C/C(=O)O1,Potency,[1],inactive
same,Potency,[2],inactive
CC[C@H](NC(=O)[C@H](CS(=O)(=O)CC1CC1)N[C@@H](c1ccc(F)cc1)C(F)(F)F)C(=O)C(=O)NC1CC1,Potency,[1],inactive
same,Potency,[2],inactive
C[C@@H]1O[C@@H](O[C@H]2[C@H](O)[C@@H](O)[C@H](O[C@H]3[C@H](O[C@H]4CC[C@@]5(C)C(=CC[C@@H]6C5CC[C@]5(C)[C@@H]7[C@H](C[C@@H]65)O[C@]5(CC[C@@](C)(CO[C@@H]6O[C@H](CO)[C@@H](O)[C@H](O)[C@H]6O)O5)[C@H]7C)C4)O[C@H](CO)[C@@H](O)[C@@H]3O)O[C@@H]2CO)[C@H](O)[C@H](O)[C@H]1O (stereo partly specified),Potency,[3],2.18 µM (active)
same,Potency,[2],inactive
C=C1C(=O)O[C@H]2[C@H]1CC/C(C)=C/CC[C@@]1(C)O[C@@H]21,Potency,[1],25.8 µM (active)
same,Potency,[2],inactive
CO[C@H]1O[C@@H]2O[C@]3(C)CC[C@H]4[C@H](C)CC[C@@H]([C@H]1C)[C@@]24OO3,Potency,[3],7.28 µM (active)
CC(C)CNCc1ccc(-c2ccccc2S(=O)(=O)N2CCCC2)cc1,Potency,[1],inactive
same,Potency,[2],inactive
CC1=CCC2C(C)(C)CCC[C@]2(C)[C@@]12CC[C@](C)(CC(=O)O)O2 (stereo partly specified),Potency,[3],inactive
same,Potency,[2],inactive
OC/C=C/C=C/[C@H]1Cc2cc(O)cc(O)c2O1,Potency,[1],inactive
same,Potency,[2],inactive
O=C(OC1C=C(CO)C2C(OC3OC(CO)C(O)C(O)C3O)OC=CC12)c1ccc(O)cc1 (stereo unspecified),Potency,[1],inactive
same,Potency,[2],inactive
C=C1C(=O)OC2CC3(C)C(CC12)C(C)=CC(O)C3OC(C)=O (stereo unspecified),activity,[4],-65.4%
same,"activity change, negative = inhibition",[5],0%
same,activity,[6],1.24%
same,activity,[7],-2.5%
C/C=C/c1ccc2c(c1)[C@@H](C)[C@H](c1ccc(O)cc1)O2,activity,[4],-8.28%
same,"activity change, negative = inhibition",[5],0.447%
same,activity,[6],-59.1%
same,activity,[7],0.8%
N#C[C@@H]1CCCN1C(=O)CNC12CC3CC(CC(O)(C3)C1)C2,Potency,[8],inactive

# Source: PubChem BioAssay (NCATS)
